A short description of this experiment: In vitro enzyme assay to detect hydrolysis of chlorophenol red-beta-D-[…] directly proportional to the number of Toxoplasma stably expressing beta-galactosidase. The experiment is classed as functional, organism-based, Toxoplasma gondii. The arrangement: scale not given: in the data most compounds retested in dose-response had high values.

Screen size: about 85,000 compounds; about 440 (0.52%) showed an effect of 50% or more. Only a selection was taken, and strong results are over-represented in it overall.

As for `CCOc1ncccc1C(=O)N1CCC(COC)C1` (stereo not drawn), the “Percent Effect” value (50 µM) stood at -5.58%.

Take `COCCNc1nnc(SCc2ccc(Br)cn2)s1`: for the setting “50 µM”, the “Percent Effect” value is on record as 98.42%.

Consider `CC(CNC(=O)Nc1cn[nH]c1)N(C)C` (stereo not drawn), for which the “Percent Effect” value (50 µM) came to -3.915%.

Regarding `CCC(N)c1ccccc1OCC(=O)N(C)C` (stereo not drawn), the “Percent Effect” value (50 µM) amounted to -2.206%.

Turning to `NCc1ccccc1OC(F)(F)F`, under “50 µM”, the “Percent Effect” value is given as 14.39%.

Turning to `CCc1nc(C(=O)N2CCOCC2CC(=O)c2ccccc2)c[nH]1` (stereo not drawn), the “Percent Effect” value (10 µM) is on record as 0.2818%.

Regarding `Cn1cc(C(N)=O)c(NCc2ccc(F)c(C#N)c2)n1`, the “Percent Effect” value (50 µM) was -8.67%.

As to `COc1ccc(C2CCCN2c2cnccn2)c(OC)c1` (stereo not drawn), the “Percent Effect” value (10 µM) amounted to -3.299%.

As for `Oc1cccc(-c2cc(C3CCN(Cc4cncnc4)C3)ccn2)c1` (stereo not drawn), where the note is “10 µM”, the “Percent Effect” value is on record as 0.5564%.

Consider `Cn1nnnc1SCCNC(=O)c1cccc2ccnn12`, for which the “Percent Effect” value (10 µM) worked out at -7.372%.

For `NC1CCN(c2ccccc2F)CC1`, the “Percent Effect” value (50 µM) was determined as -9.36%.

As for `CCCn1ncc(-c2ccnc(NC3CCSC3)n2)c1C` (stereo not drawn), the “Percent Effect” value (10 µM) is 16.2%.

Regarding `CCn1nc(C)c2ncnc(N3CCCC(C)C3)c21` (stereo not drawn), under “10 µM”, the “Percent Effect” value was 16.85%.

As to `CCN1C[C@H]2CCN(C(=O)NC)CC[C@H]2S1(=O)=O`, for the setting “10 µM”, the “Percent Effect” value was found to be 59.16%.

For the compound `CCN(CC(C)(C)O)C(=O)c1nccc2ccccc12`, where the note is “50 µM”, the “Percent Effect” value turned out to be -2.694%.

For the compound `C[C@@H](CO)NC(=O)NCC1CCN(CC(F)(F)F)CC1`, under “50 µM”, the “Percent Effect” value is recorded as -3.478%.

Consider `CN(CCC1CCCO1)Cc1ccc(N(C)C)nc1` (stereo not drawn), for which, where the note is “50 µM”, the “Percent Effect” value is on record as 6.718%.

Turning to `CCCc1nc2c(c(C)c(C)n2Cc2cccnc2)c(N)c1CC`, the “Percent Effect” value (10 µM) is 33.67%.

As to `Cc1cc(NCCCOC(C)C)c2nncn2n1`, the “Percent Effect” value (10 µM) stood at 73.87%.

For `Cc1nc(N2CCN(C(=O)c3ccccn3)CC2)c2c(n1)c(C)nn2C`, the “Percent Effect” value (10 µM) was 25.12%.

Consider `O=S(=O)(NCCC(O)c1cccs1)c1ccccc1` (stereo not drawn), for which the “Percent Effect” value (10 µM) turned out to be 0.7722%.

`CC(O)c1cccc(Nc2nc(NCCO)c3ccccc3n2)c1` (stereo not drawn): for the setting “10 µM”, the “Percent Effect” value is 12.45%.

On to `O=C(c1cccc(N2CCNC2=O)c1)N1CCOCC1`, for which, for the setting “50 µM”, the “Percent Effect” value was -16.74%.

In the case of `O=C(NC1CCCC1)c1cnccn1`, the “Percent Effect” value (50 µM) turned out to be 54.91%.

On to `Cn1ncc2c(N3CCS(=O)(=O)CC3)nc(-c3cccnc3)nc21`, for which the “Percent Effect” value (10 µM) was 6.498%.

Take `CN(CCOc1ccc(Cl)cc1)CCC(N)=O`: the “Percent Effect” value (50 µM) stood at -5.352%.

As for `Cc1ncc(CN(C)CCO)c2cc(C(=O)c3ccc(Br)cc3)oc12.Cl`, the “Percent Effect” value (10 µM) was 15.47%.

In the case of `CN(C)c1cc(CNC(=O)c2nccnc2N)ccn1`, the “Percent Effect” value (50 µM) worked out at 58.76%.

On to `COCCNC(=O)c1nnn(Cc2ccccc2)c1OC`, for which the “Percent Effect” value (10 µM) turned out to be 38.59%.

As to `CC(=O)NCC(=O)N1CCN(c2ccncc2Cl)CC1`, the “Percent Effect” value (50 µM) is on record as -5.39%.

As to `O=C(NCc1cccnc1)c1cn2cccnc2n1`, the “Percent Effect” value (50 µM) is listed as -2.314%.

For the compound `Cc1cncc(C(=O)N2CCCC2C(C)(C)O)c1` (stereo not drawn), the “Percent Effect” value (50 µM) is on record as 98.37%.

With `CCc1ccc(NC(=O)C(C)Nc2cccc3c2OCCO3)cc1` (stereo not drawn), the “Percent Effect” value (10 µM) amounted to 82.59%.

Take `Cc1ccc(CN2Cc3nnn(C)c3C(COCC3CC3)C2)s1.O=C(O)C(F)(F)F` (stereo not drawn): where the note is “10 µM”, the “Percent Effect” value was -9.58%.

Consider `COc1ncccc1C(=O)NCC(=O)N1CCCC1`, for which, where the note is “50 µM”, the “Percent Effect” value was -2.429%.

On to `Cc1cc(NCCO)nc(N2CCCC2)c1C#N`, for which, under “10 µM”, the “Percent Effect” value was 1.046%.

As to `CNC(=O)C1CNC1`, the “Percent Effect” value (50 µM) is on record as 0.513%.

As to `CCc1nccn1CCCNC(=O)Cc1nonc1C`, where the note is “50 µM”, the “Percent Effect” value is on record as 3.782%.

With `Cc1nn(C)c2c(=O)n(C(C)C)c(NCCc3ccccc3)nc12`, the “Percent Effect” value (10 µM) is 81.01%.

For the compound `NCCN1CCc2c(Cl)cccc2C1=O`, the “Percent Effect” value (50 µM) is recorded as 17.2%.

As to `CCS(=O)(=O)CCN(C)C(=O)Nc1cc(F)cc(Cl)c1`, under “50 µM”, the “Percent Effect” value is 0.02752%.

With `Cc1c[nH]nc1C1CCN(C(=O)C2CCC2)CC1`, the “Percent Effect” value (10 µM) is on record as 14.73%.

For `COc1ncccc1-c1cccc(C#N)n1`, the “Percent Effect” value (50 µM) was 5.499%.

Turning to `CCCC(O)CNS(=O)(=O)c1cc(F)cc(F)c1` (stereo not drawn), under “50 µM”, the “Percent Effect” value came out at -5.662%.

In the case of `NCc1ccc(CN2CCCC2=O)cc1`, the “Percent Effect” value (50 µM) was -14.5%.

As for `COc1cccc(-c2cc(C(=O)Nc3nc[nH]n3)[nH]n2)c1`, the “Percent Effect” value (10 µM) is given as 20.51%.

Regarding `CC(=O)Nc1ncc(S(=O)(=O)N2CCOCC2)s1`, the “Percent Effect” value (10 µM) was -6.42%.

Turning to `CCC1=NC(SCC(=O)c2ccc(OC)cc2)c2cc(CC)sc2N1` (stereo not drawn), the “Percent Effect” value (10 µM) worked out at 50.44%.

As for `O=C(Cn1cc(Cl)cn1)N1CCCC(c2ccn[nH]2)C1` (stereo not drawn), the “Percent Effect” value (10 µM) stood at -16.77%.

With `Cc1c(-c2cc(C(F)(F)F)nc(N3CCC(N)CC3)n2)cnn1C`, for the setting “10 µM”, the “Percent Effect” value amounted to 84.58%.

As to `O=C(N[C@H]1CCCNC1)c1ccc(F)cc1F`, where the note is “50 µM”, the “Percent Effect” value is -5.906%.

For `Cc1oc(-c2ccoc2)nc1CN1CCC[C@H]1CO`, for the setting “10 µM”, the “Percent Effect” value is given as 75.83%.

Regarding `CCCn1nc2c(cc1=O)CN(c1ncnc3sccc13)CC2`, the “Percent Effect” value (10 µM) is listed as 8.636%.

Take `COCC1CCN(Cc2ccc(NC(C)=O)cc2)C1` (stereo not drawn): the “Percent Effect” value (50 µM) is recorded as -11.02%.

For `CC(C)n1cc(S(=O)(=O)N2CCSCC2)cn1`, the “Percent Effect” value (10 µM) is 32.53%.

Take `CN(C)c1ncc2c(n1)CN(C1CCSCC1)C2=O`: the “Percent Effect” value (10 µM) was determined as 78.86%.

For `CN(C)c1nc(N)nc(CN2CCCC2c2cccs2)n1` (stereo not drawn), the “Percent Effect” value (10 µM) is recorded as 12.16%.

Turning to `CC(Nc1ccc(C#N)cn1)c1ccc2c(c1)OCO2` (stereo not drawn), the “Percent Effect” value (50 µM) is recorded as 3.939%.

The values above are taken from ChEMBL document CHEMBL3988442, “University of Dundee, Small-Polar-MMV Screening Library” (2021).
